“And” between values parts separate entries of the source, which are not always exact repeats. Equal values may be shown once. Results filed as inconclusive are left out. Some structures have more than one record in an assay (separate samples or runs), and their calls can disagree. The source made the active and inactive calls. How the source made its calls, unless noted: active means hit-call score of the fitted dose curve at least 0.9, where 1 is the maximum; inactive means score below 0.9.
Legend:
[1] = CCTE_Shafer_MEA_dev_burst_rate: CCTE's Neural Network Formation Assay for Burst Rate, Shafer Lab (AID 2284042);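 on AC50: potency for loss of burst rate below DMSO control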
In short: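 Cells plated, treated day 0; recorded DIV 5, 7, 9, 12; fed and re-treated DIV 5, 9. Endpoint: bursts per recording time, active-electrode well mean, trapezoidal AUC, fitted in decreasing direction against DMSO baseline.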

[2] = CCTE_Shafer_MEA_dev_bursting_electrodes_number: CCTE's Neural Network Formation Assay for Number of Bursting Electrodes, Shafer Lab (AID 2284043; active means hit-call score of the fitted dose curve at least 0.9, where 1 is the maximum;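 further: potency is for loss of bursting electrodes relative to DMSO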)
In short: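 Primary rat cortical neurons were cultured on PEI-coated 48-well MEA plates (16 electrodes/well) and exposed from plating through day 12, with compound renewed at feeds on DIV 5 and 9. Electrodes bursting ≥1 per 2 min were counted on DIV 5, 7, 9, 12; trapezoidal AUC taken.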

[3] = CCTE_Shafer_MEA_dev_per_burst_interspike_interval: CCTE's Neural Network Formation Assay for Burst Interspike Interval, Shafer Lab (AID 2284044);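 on AC50: potency for a decrease of within-burst interspike interval below DMSO level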
In short: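 Readout is the average time between spikes inside single-electrode bursts, taken as a well mean across bursting electrodes. Cortical neurons from rat developed networks on MEA plates under continuous 12-day exposure; recordings on days 5, 7, 9 and 12 were integrated by trapezoidal AUC.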

[4] = CCTE_Shafer_MEA_dev_burst_duration_mean: CCTE's Neural Network Formation Assay for Mean Burst Duration, Shafer Lab (AID 2284045);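 on AC50: curve fitted for loss meaning shorter burst duration than DMSO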
In short: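 Primary rat cortical neurons on PEI-coated 16-electrode MEA wells, exposed from plating through day 12 with compound renewed at DIV 5 and 9; spontaneous activity recorded days 5, 7, 9, 12. Well-mean burst duration collapsed as trapezoidal AUC, fitted for loss versus DMSO.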

[5] = CCTE_Shafer_MEA_dev_interburst_interval_mean: CCTE's Neural Network Formation Assay for Mean Interburst Interval, Shafer Lab (AID 2284046);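 further: well-mean interburst interval of bursting electrodes as AUC over four recording days; curve fitted for decrease in interburst interval relative to DMSO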
In short: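 Developing rat cortical networks on 48-well MEAs receive compound from the day of plating. Burst intervals from each active electrode are averaged per well, and AUC over the recording days is fitted in the negative direction against DMSO.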

[6] = CCTE_Shafer_MEA_dev_inter_network_spike_interval_mean: CCTE's Neural Network Formation Assay for Mean Inter-network Spike Interval, Shafer Lab (AID 2284047)
In short: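 Rat cortical cultures, 1.5 x 10^5 cells/well on 48-well MEA plates; continuous exposure days 0–12, medium and compound refreshed DIV 5, 9. Mean time between consecutive network-spike peaks; AUC across DIV 5/7/9/12; DMSO baseline, negative fitting direction.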

[7] = CCTE_Shafer_MEA_dev_network_spike_number: CCTE's Neural Network Formation Assay for Number of Network Spikes, Shafer Lab (AID 2284048);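 on AC50: fit as a loss of signal meaning fewer network spikes than DMSO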
In short: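 Primary rat cortical neurons were seeded at 1.5 x 10^5 cells/well on PEI-coated 16-electrode MEA wells with laminin, exposed from plating day 0, compound renewed at DIV 5 and 9. Network spikes were recorded on days 5, 7, 9, 12 and summarized as trapezoidal AUC versus DMSO.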

[8] = CCTE_Shafer_MEA_dev_network_spike_peak: CCTE's Neural Network Formation Assay for Mean Number of Electrodes in Network Spike, Shafer Lab (AID 2284049);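 further: fitted for loss of signal meaning fewer electrodes in network spikes than DMSO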
In short: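 Continuous 12-day exposure of rat cortical cultures, starting at plating, on MEA plates. Endpoint: electrodes participating in network-spike peaks, AUC across DIV 5–12, DMSO as negative control.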

[9] = CCTE_Shafer_MEA_dev_per_network_spike_spike_number_mean: CCTE's Neural Network Formation Assay for Mean Number of Spikes in a Network Spike, Shafer Lab (AID 2284053);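 on AC50: fitted as decrease in spikes per network spike relative to DMSO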
In short: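 Continuous twelve-day exposure of developing rat cortical networks grown over 16 microelectrodes per well; spontaneous firing is captured at four time points, and the per-network-spike spike number is integrated over development by trapezoidal AUC.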

[10] = CCTE_Shafer_MEA_dev_LDH: CCTE's Lactate Dehydrogenase Assay for Cytotoxicity in the Neural Network Formation Assay, Shafer Lab (AID 2284068; active means hit-call score of the fitted dose curve at least 0.9, where 1 is the maximum;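 further: exposure for twelve days from plating with re-dosing on DIV 5 and 9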)
In short: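 Cytotoxicity companion to network-formation recordings: rat cortical neurons received compound over 12 days of development, re-dosed at DIV 5 and 9 feeds. Viability was inferred from LDH enzyme activity relative to DMSO.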

[11] = CCTE_Shafer_MEA_acute_AB: CCTE's Alamar Blue Assay for Cytotoxicity in the Neural Acute Assay, Shafer Lab (AID 2284069; active means hit-call score of the fitted dose curve at least 0.9, where 1 is the maximum;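 further: active compounds lower the viability signal compared with DMSO wells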)
In short: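 Metabolic activity in chemically exposed rat cortical neurons (MEA cultures, day 13/15 post-plating) measured via CellTiter Blue resazurin reduction, 544/590 nm fluorescence; fitted relative to DMSO, with signal loss indicating reduced viability.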

[12] = CCTE_Shafer_MEA_dev_AB: CCTE's Alamar Blue Assay for Cytotoxicity in the Neural Network Formation Assay, Shafer Lab (AID 2284083; active means hit-call score of the fitted dose curve at least 0.9, where 1 is the maximum;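 further: twelve days of exposure from plating with re-dosing on DIV 5 and 9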)
In short: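 Fluorescent resazurin reduction serves as the viability read-out, with DMSO as negative control and baseline. Cells were primary rat cortical neurons grown on MEA plates and dosed from day 0 to day 12, treatment renewed on DIV 5 and 9.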

[13] = CCTE_Shafer_MEA_acute_LDH: CCTE's Lactate Dehydrogenase Assay for Cytotoxicity in the Neural Acute Assay, Shafer Lab (AID 2284086; active means hit-call score of the fitted dose curve at least 0.9, where 1 is the maximum;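 further: active means LDH release rises above DMSO vehicle level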)
In short: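 Primary rat cortical neurons on 48-well MEA plates, treated on day 13 or 15 post-plating. After the 40-min recording with compound, medium LDH release was read by absorbance at 490 nm. Gain of signal was fitted against DMSO negative control.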

[14] = CCTE_Shafer_MEA_dev_correlation_coefficient_mean: CCTE's Neural Network Formation Assay for Mean Correlation Coefficient, Shafer Lab (AID 2284093);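 on AC50: well mean pairwise spike train correlation integrated as AUC over recording days 5 to 12; potency fitted for loss of correlation relative to DMSO vehicle wells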
In short: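 Read-out: well-mean correlation coefficient of spike trains between electrode pairs, collapsed over four recording days as trapezoidal area-under-the-curve. Developing rat cortical neuron networks grown on MEAs received test chemical continuously from plating.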

DIO2 (gene 1734) = assay: CCTE_GLTED_hDIO2: CCTE's human Deiodinase 2 (DIO2) Inhibition Assay, Great Lakes Toxicology and Ecology Division (GLTED) Lab (AID 2284050; active means hit-call score of the fitted dose curve at least 0.9, where 1 is the maximum)
In short: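 Cell-free human DIO2 enzyme was incubated with test chemical for 3 h; iodide liberated from substrate was then quantified by the Sandell-Kolthoff reaction (absorbance), run in triplicate. Loss of signal versus DMSO baseline indicated inhibition.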

DIO3 (gene 1735) = assay: CCTE_GLTED_hDIO3: CCTE's human Deiodinase 3 (DIO3) Inhibition Assay, Great Lakes Toxicology and Ecology Division (GLTED) Lab (AID 2284055; active means hit-call score of the fitted dose curve at least 0.9, where 1 is the maximum)
In short: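 Cell-free assay with human DIO3 enzyme produced by adenovirus expression; enzyme incubated with test chemical for 3 hours. Liberated iodide then measured by Sandell-Kolthoff absorbance; loss of signal versus DMSO baseline indicates inhibition, run in triplicate.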

[15] = UKN2_HCS_IMR90_neural_migration: University of Konstanz (UKN) Leist Lab Neural Crest Cell Migration Assay in human induced IMR90 Pluripotent Stem Cells (UKN2) (AID 2284204); details: actives raise or lower the signal
In short: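 iPSC-derived IMR90 neural crest cells on PLO/laminin/fibronectin were seeded around silicone stoppers; after stopper removal, migration in N2-S medium with EGF and FGF ran 24 h before 24 h chemical exposure. Calcein-AM/Hoechst high-content imaging; bidirectional fit versus DMSO.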

[16] = target: Estrogen receptor (Homo sapiens) (UniProt P03372); assay: CCTE_Deisenroth_AIME_384WELL_LUC_Shift: CCTE's 384-well Estrogen Receptor Transactivation Assay with AIME metabolic competence data shift (ERTA luciferase; difference in metabolism positive and negative), Deisenroth Lab (AID 2284041);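 further: shift is response with S9 minus without S9 so positive means metabolism raised ER signal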
In short: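 Here, parent compounds undergo 2 h phase I metabolism by PB/BNF-induced rat S9 before 24 h transactivation in VM7Luc4E2 cells; the curve models S9-positive minus S9-negative response over a 10-point series.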

Estrogen receptor (Homo sapiens), sequence (P03372 whole entry, looked up): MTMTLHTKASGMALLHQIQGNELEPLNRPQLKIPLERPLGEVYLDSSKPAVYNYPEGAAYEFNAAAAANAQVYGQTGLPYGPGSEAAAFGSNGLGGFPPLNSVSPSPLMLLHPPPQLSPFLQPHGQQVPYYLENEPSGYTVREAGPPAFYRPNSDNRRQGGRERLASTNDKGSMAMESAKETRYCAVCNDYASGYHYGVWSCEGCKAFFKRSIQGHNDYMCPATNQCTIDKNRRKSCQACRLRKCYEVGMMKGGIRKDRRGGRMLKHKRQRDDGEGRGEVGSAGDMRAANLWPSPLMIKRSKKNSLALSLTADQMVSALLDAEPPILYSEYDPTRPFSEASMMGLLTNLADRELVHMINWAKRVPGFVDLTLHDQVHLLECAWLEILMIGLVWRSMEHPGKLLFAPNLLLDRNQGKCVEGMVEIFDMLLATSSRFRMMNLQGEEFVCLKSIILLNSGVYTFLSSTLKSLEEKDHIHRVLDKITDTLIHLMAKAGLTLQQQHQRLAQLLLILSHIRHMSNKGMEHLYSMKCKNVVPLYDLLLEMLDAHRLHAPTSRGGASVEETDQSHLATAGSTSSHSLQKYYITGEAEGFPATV

For ClC1=C(Cl)C2(Cl)C3C(Cl)C=CC3C1(Cl)C2(Cl)Cl (stereo not given), the AC50 [1] was 2.74 µM (active), the AC50 [2] was 2.35 µM (active) and the outcome [3] was “inactive”. The outcome [4] was “inactive”, the AC50 [5] was 2.32 µM (active) and the outcome [6] was “inactive”. The outcome [7] was “inactive”, the AC50 [8] was 4.19 µM (active) and the AC50 [9] was 2.98 µM (active). For the same compound, the AC50 [10] was 2.98 µM (active), the outcome [11] was “inactive” and the AC50 [12] was 0.937 µM (active). The outcome [13] was “inactive” and the AC50 [14] was 1.97 µM (active).

For CC(C)(C)C(O)(CCc1ccc(Cl)cc1)Cn1cncn1 (stereo not given), the outcome [1] was “inactive”, the AC50 [2] was 5.5 µM (active) and the outcome [3] was “inactive”. The outcome [4] was “inactive”, the outcome [5] was “inactive” and the outcome [6] was “inactive”. The AC50 [7] was 0.801 µM (active), the AC50 [8] was 15 µM (active) and the AC50 [9] was 15 µM (active). The outcome [10] was “inactive”, the outcome [11] was “inactive” and the outcome [12] was “inactive”. The outcome [13] was “inactive” and the AC50 [14] was 15 µM (active).

For CCNS(=O)(=O)C(F)(F)C(F)(F)C(F)(F)C(F)(F)C(F)(F)C(F)(F)C(F)(F)C(F)(F)F, the outcome [1] was “inactive”, the AC50 [2] was 15 µM (active) and 2.98 µM (active) and the outcome [3] was “inactive”. For the same compound, the outcome [4] was “inactive”, the outcome [5] was “inactive” and the outcome [6] was “inactive”. The AC50 [7] was 2.98 µM (active), the outcome [7] was “inactive” and the AC50 [8] was 5.46 µM (active) and 1.92 µM (active). For the same compound, the AC50 (DIO2 (gene 1734)) was 100 µM (active), the AC50 [9] was 4.54 µM (active) and 2.66 µM (active) and the outcome (DIO3 (gene 1735)) was “inactive”. The AC50 [10] was 8.58 µM (active) and 4.41 µM (active), the AC50 [12] was 15 µM (active) and 7.67 µM (active) and the AC50 [14] was 2.98 µM (active) and 4.98 µM (active).

In the case of COP(=S)(OC)SCN1C(=O)c2ccccc2C1=O, the AC50 [1] is reported as 61.3 µM (active), the outcome [1] is reported as “inactive” and the AC50 [2] is reported as 32.6 µM (active) and 51.5 µM (active). The AC50 [3] was 11.2 µM (active), the outcome [3] was “inactive” and the outcome [4] was “inactive”. For the same compound, the outcome [5] was “inactive”, the outcome [6] was “inactive” and the outcome [7] was “inactive”. The AC50 [8] was 37.6 µM (active) and 51.5 µM (active), the AC50 [9] was 31.8 µM (active) and the outcome [9] was “inactive”. The AC50 [10] was 28.9 µM (active), the outcome [10] was “inactive” and the AC50 [12] was 31.7 µM (active). The outcome [12] was “inactive”, the AC50 [14] was 19 µM (active) and the outcome [14] was “inactive”. For the same compound, the outcome [15] was “inactive”.

In the case of ClC1=C(Cl)[C@]2(Cl)[C@H]3[C@H]([C@@H]4C=C[C@H]3C4)[C@@]1(Cl)C2(Cl)Cl, the AC50 [1] is reported as 5.95 µM (active), the AC50 [2] is reported as 7.53 µM (active) and the AC50 [3] is reported as 6.26 µM (active). The AC50 [4] was 3.95 µM (active), the AC50 [5] was 7.62 µM (active) and the outcome [6] was “inactive”. For the same compound, the AC50 [7] was 7.56 µM (active), the AC50 [8] was 5.55 µM (active) and the AC50 [9] was 1.98 µM (active). The AC50 [10] was 6.69 µM (active), the AC50 [12] was 7.93 µM (active) and the outcome [13] was “inactive”. The AC50 [14] was 1.99 µM (active).

With OCCCBr the outcome [16] was “inactive”.

With COC(=O)Nc1nc2ccccc2[nH]1 the outcome [1] was “inactive”, the AC50 [2] was 12.5 µM (active) and the outcome [3] was “inactive”. For the same compound, the outcome [4] was “inactive”, the outcome [5] was “inactive” and the outcome [6] was “inactive”. For the same compound, the outcome [7] was “inactive”, the AC50 [8] was 12.5 µM (active) and the AC50 [9] was 12.5 µM (active). The AC50 [10] was 12.5 µM (active), the outcome [11] was “inactive” and the AC50 [12] was 7.64 µM (active). The AC50 [14] was 5.11 µM (active) and the outcome [15] was “inactive”.
